According to PubChem BioAssay (NCATS):
Inconclusive results are not listed. Active and inactive are the calls of the source. Unless noted, calls come from the whole dose curve.

Legend:
[1] = qHTS for Inhibitors of the Functional Ribonucleoprotein Complex (vRNP) of Lassa (LASV) Arenavirus: LASV Primary Screen - GLuc reporter signal (AID 1347082; calls by dose curve; tested in HEK293 reporter line; note: nearly all actives have a fitted effect of over 60% in size); conditions: LASV minigenome vRNP, Gaussia luciferase reporter; series mostly up to 57.5 µM
[2] = qHTS for Inhibitors of the Functional Ribonucleoprotein Complex (vRNP) of Lassa (LASV) Arenavirus: Viability assay - alamar blue signal for LASV Primary Screen (AID 1347083; calls by dose curve; tested in HEK293 reporter line; note: nearly all actives have a fitted effect of over 80% in size); conditions: cell viability, alamar blue fluorescence (LASV minigenome counter-screen); series mostly up to 57.5 µM
[3] = qHTS for Inhibitors of the Functional Ribonucleoprotein Complex (vRNP) of Lymphocytic Choriomeningitis Arenaviruses (LCMV): Viability assay - alamar blue signal for LCMV Primary Screen (AID 1347085; calls by dose curve; tested in HEK293 reporter line; note: nearly all actives have a fitted effect of over 80% in size); conditions: alamar blue viability counter-screen, LCMV vRNP screen cells; series mostly up to 57.5 µM
[4] = target: Nucleoprotein (Lymphocytic choriomeningitis virus (strain Armstrong)) (UniProt P09992); experiment: qHTS for Inhibitors of the Functional Ribonucleoprotein Complex (vRNP) of Lymphocytic Choriomeningitis Arenaviruses (LCMV): LCMV Primary Screen - GLuc reporter signal (AID 1347086); conditions: LCMV minigenome vRNP cell assay, Gaussia luciferase reporter; series mostly up to 57.5 µM; note: nearly all actives have a fitted effect of over 70% in size
Chain of Nucleoprotein (Lymphocytic choriomeningitis virus (strain Armstrong)) (P09992 whole entry, looked up): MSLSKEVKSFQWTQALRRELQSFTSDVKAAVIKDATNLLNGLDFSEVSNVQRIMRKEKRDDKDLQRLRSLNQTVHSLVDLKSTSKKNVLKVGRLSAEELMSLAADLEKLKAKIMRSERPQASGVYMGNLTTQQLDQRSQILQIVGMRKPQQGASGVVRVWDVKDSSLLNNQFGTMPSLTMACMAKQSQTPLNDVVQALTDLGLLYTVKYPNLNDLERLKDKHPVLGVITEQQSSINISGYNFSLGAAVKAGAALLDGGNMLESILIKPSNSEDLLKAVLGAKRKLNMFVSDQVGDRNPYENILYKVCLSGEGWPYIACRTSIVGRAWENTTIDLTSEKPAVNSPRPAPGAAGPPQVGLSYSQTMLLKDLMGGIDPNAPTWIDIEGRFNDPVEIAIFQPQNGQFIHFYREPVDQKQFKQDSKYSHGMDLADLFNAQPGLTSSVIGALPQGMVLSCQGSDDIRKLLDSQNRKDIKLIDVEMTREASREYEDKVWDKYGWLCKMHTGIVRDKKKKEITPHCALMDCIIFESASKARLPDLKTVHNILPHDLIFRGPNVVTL

Measured: Potency

CN(C)CCCO[C@@H]1[C@H]2OC(C)(C)O[C@H]2O[C@@H]1C(O)CO (some centres not stated)
inactive: all assays above

COc1ccc(CCN(C)CCCC(C#N)(c2cc(OC)c(OC)c(OC)c2)C(C)C)cc1OC (configuration not stated)
inactive: all assays above

CC(C)C(=O)OCc1cccc(OC(=O)[C@@H]2N3C(=O)[C@@H](NC(=O)Cc4ccccc4)[C@H]3SC2(C)C)c1
inactive: all assays above

CN1CCN(c2cc3c(nn2)Oc2ccccc2N3C)CC1
inactive: all assays above

O=C(O)C(=O)Nc1cccc(-c2nn[nH]n2)c1
inactive: all assays above

CCC(C(=O)OCCN1CCOC(c2ccccc2)C1C)c1ccccc1 (configuration not stated)
inactive: all assays above

CN1CCCN=C1COC(=O)C(O)(c1ccccc1)C1CCCCC1 (configuration not stated)
inactive: all assays above

N=C(N)c1ccc2cc(OC(=O)c3ccc(N=C(N)N)cc3)ccc2c1
inactive: all assays above

CCN(CC)C(=O)c1cccc(C)c1
inactive: all assays above

CCN(CC)C(=O)N1CCN(C)CC1
inactive: all assays above

CN(C)CCN1C(=O)c2ccccc2N(C)c2ccccc21
inactive: all assays above

O=C1NC2CCCCN2C12CCN(CCCN1c3ccccc3CCc3ccc(Cl)cc31)CC2 (configuration not stated)
inactive: all assays above

CC(C)(C)CC(C)(C)c1ccc(O)c(Cc2ccc(Cl)cc2Cl)c1
inactive: all assays above
